Compounds with a hit are over-represented: about 3.5% of the library has one in this group of screens.
TbPYK inhibitor: inhibitors of Trypanosoma brucei pyruvate kinase. Q57TT1. TbPYK enzyme, Kinase-Glo Plus ATP luminescence, 45 min. Potency, µM (highest dose often 76.8 µM), for inactives: at the highest dose activity, negative = inhibition, actives largely listed as inhibitors. hit rate 0.12% among 410,000. AID 624173; further: on the % scale 0 is the no-effect control and ±100 the full control effect; nearly all actives have a fitted effect of over 50% in size
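Luminescence from Kinase-Glo Plus, added after a 45-minute room-temperature reaction, served as the end-point read-out. The enzyme and substrate were preincubated with compound before ADP (130 uM final) initiated turnover. Concentration-effect curves came from normalized qHTS data.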
Sm TGR inh: blocks Schistosoma mansoni thioredoxin glutathione reductase; purified TGR, DTNB reduction, TNB absorbance 405 nm; hit rate 3% among 360,000; AID 485364; Potency, µM (top dose mostly 114 µM), inactives show top-dose activity change, negative = inhibition, hits mostly inhibitors; Q962Y6; further: on the % scale 0 is the no-effect control and ±100 the full control effect; nearly all actives have a fitted effect of over 60% in size
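First, TGR (20 nM dispensed) and NADPH were mixed with compound. Second, a 15 min room-temperature incubation followed. Third, further NADPH and then DTNB were added to start the reaction. Finally, TNB absorbance was monitored kinetically.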
LmPK inhibitor: blocks Leishmania mexicana pyruvate kinase activity; purified LmPK, Kinase-Glo ATP luminescence, 1 h; hit rate 0.37% among 290,000; AID 1721; Potency, µM (doses to about 57.5 µM), for inactives: top-dose activity change, negative = inhibition, actives largely listed as inhibitors; further: on the % scale 0 is the no-effect control and ±100 the full control effect
Target sequence (Q27686 whole entry, looked up): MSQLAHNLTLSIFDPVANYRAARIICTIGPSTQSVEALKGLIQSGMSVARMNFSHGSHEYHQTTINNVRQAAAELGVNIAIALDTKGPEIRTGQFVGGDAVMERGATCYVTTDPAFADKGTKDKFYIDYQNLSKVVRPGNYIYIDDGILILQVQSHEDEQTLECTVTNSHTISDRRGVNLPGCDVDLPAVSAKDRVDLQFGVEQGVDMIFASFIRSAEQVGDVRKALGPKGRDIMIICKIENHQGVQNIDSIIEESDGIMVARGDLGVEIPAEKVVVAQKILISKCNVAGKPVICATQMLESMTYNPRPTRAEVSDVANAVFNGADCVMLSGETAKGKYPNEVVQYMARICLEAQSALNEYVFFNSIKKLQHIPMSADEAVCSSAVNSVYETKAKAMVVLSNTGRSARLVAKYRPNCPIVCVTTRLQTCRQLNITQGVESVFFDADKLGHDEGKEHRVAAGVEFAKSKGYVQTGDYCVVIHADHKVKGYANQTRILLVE
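ATP generated from ADP (0.1 mM) and PEP (0.5 mM) by 0.1 nM LmPK over 1 h at room temperature (pH 7.2 imidazole buffer) was detected by coupled luciferase luminescence. Values were normalized to uninhibited and no-enzyme wells.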
RE007 growth inh: less growth of the S. pombe RE007 Vpr strain | S. pombe RE007 Vpr strain, BacTiter-Glo ATP luminescence, 24 h | Potency, µM (highest dose often 92.2 µM), without a hit: at the highest dose activity change, negative = less growth, most hits filed as inhibitors | hit rate 0.21% among 360,000 | AID 651644; active means well fitted falling curve with a large enough effect; inconclusive means small, poorly fitted or top-dose-only effect; inactive means no such curve, though single readings can be large or run the other way; further: on the % scale 0 is the no-effect control and ±100 the full control effect; nearly all actives have a fitted effect of over 50% in size
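Fission yeast RE007 carrying one integrated HIV-1 vpr copy, seeded at OD 0.01 in PMG+AL medium with 23 nL pinned compound. Grown 24 h at 30 degrees; viability read by BacTiter-Glo luminescence after 5 min.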
NS1 inh: inhibitors of influenza NS1 protein function. Potency, µM (highest dose often 46.1 µM), for the others: at the top dose activity, positive = more growth. hit rate 0.4% among 270,000. AID 2326; calls by dose curve; further: actives are rising curves; nearly all actives have a fitted effect of over 50% in size
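In this qHTS, NS1 from influenza A is expressed in budding yeast, where it slows growth. Cells are switched from glucose to 2% galactose medium (pH 6.0, -URA), treated with compound, and growth recovery is read at OD600.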
Giardia FBPA inh: inhibitors of Giardia lamblia fructose-1,6-bisphosphate aldolase | A8B2U2 | Potency, µM (doses to about 59.6 µM), for the others: at the highest dose activity, negative = inhibition, most hits filed as inhibitors | AID 2451 | hit rate 0.71% among 290,000 | purified Giardia FBPA; further: on the % scale 0 is the no-effect control and ±100 the full control effect; nearly all actives have a fitted effect of over 55% in size
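Giardia FBPA (40 nM reagent) was preincubated 10 min at RT with compound (up to 57.5 uM final), then substrate plus GAPDH/TPI/NAD/arsenate coupling system with diaphorase/resazurin was added; resorufin fluorescence (525/598 nm) was read after 20 min.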
An asterisk follows results filed as active; ? = inconclusive; nt = no result given. Unless noted, the call rests on the fitted dose curve; in most records, active means well fitted curve in the direction sought with a large enough effect; inconclusive means small, poorly fitted or top-dose-only effect, or another doubt; inactive means no such curve, though single readings can be large; an effect the other way counts as inactive or inconclusive. Potency means the concentration at half of the fitted maximal effect.

SMILES	TbPYK inhibitor	Sm TGR inh	LmPK inhibitor	RE007 growth inh	NS1 inh	Giardia FBPA inh
O=C(CCS(=O)(=O)c1ccc(Br)cc1)NCCc1ccccc1	-2.0%	50.1µM*	-7.7%	21.2%	0.5%	2.3%
CCc1ccc(NS(=O)(=O)c2ccc3[nH]cc(C(=O)NCc4ccc(C)cc4)c(=O)c3c2)cc1	-3.3%	20.2%	nt	nt	nt	nt
COCCNC(=O)CSc1nc(-c2ccccc2)[nH]c1-c1ccc(OC)cc1	0.1%	4.9%	nt	nt	nt	nt
Cc1ccc(CN(C)C(=O)c2cc(COc3ccc(F)cc3Cl)on2)o1	?	25.1µM*	2.7%	-21.7%	-0.6%	-8.3%
COc1ccc(C)cc1NC(=O)COCc1cc(-c2ccc(F)cc2)on1	0.5%	7.1%	nt	nt	nt	nt
CCC(=O)N1CCc2cc(CNC(=O)Cc3ccc(F)cc3)ccc21	1.9%	0.4%	nt	nt	nt	nt
Cc1nn(C)c(Oc2cccc(Cl)c2)c1C#N	-26.8%	7.5%	9.0%	0.0%	nt	-1.3%
CC(=O)c1ccc(NC(=O)CCc2c(C)nn(-c3ccc4nnc(C)n4n3)c2C)cc1	-0.8%	-2.3%	nt	nt	nt	nt
N#Cc1ccccc1Cn1c(SCC(=O)NCc2ccccc2)nc2ccccc21	-0.3%	0.3%	nt	nt	nt	nt
O=C(CSC1=Nc2ccccc2N=C(c2ccc(F)cc2)C1)Nc1cccc(C(F)(F)F)c1	-1.3%	-4.5%	nt	nt	nt	nt
COc1ccc(-c2cn3cc(C)ccc3n2)cc1OC	-8.4%	3.5%	15.8µM*	?	-19.3%	-25.9%
O=S(=O)(Nc1nc2ccccc2nc1Nc1ccccc1Br)c1ccccc1	-0.2%	14.1%	nt	nt	nt	nt
CC(C)OC(=O)c1cc2c(OC[C@@H](O)CNC(C)(C)C)cccc2[nH]1	-12.3%	nt	nt	nt	nt	-0.1%
C#CCOCCOCCOCCNc1nc(N2CCN(C(=O)[C@H](CCC(=O)O)n3cc(C(N)CC(C)C)nn3)CC2)nc(N2CCN(C(=O)[C@H](Cc3ccc(O)cc3)n3cc(C(N)[C@H](C)CC)nn3)CC2)n1 (stereo partly drawn)	nt	39.8µM*	0.2%	nt	1.3%	-8.7%
CCC(=O)Nc1cc(NC(=O)CSc2ncc(-c3ccc(F)cc3)n2Cc2ccco2)ccc1C	-3.9%	44.7µM*	-0.9%	-0.7%	-9.0%	2.3%
Oc1ccc(/C=N/Nc2cc(N3CCOCC3)nc(N3CCOCC3)n2)cc1O	-18.1%	50.1µM*	1.6%	-17.8%	?	?
O=C(NC(=S)NNS(=O)(=O)c1ccccc1)c1cccnc1	-26.9%	8.91µM*	-1.0%	1.4%	2.9%	0.2%
Cc1nc(NC2CCCCC2)c2nc(-c3ccccc3)n(CCCN(C)C)c2n1	nt	nt	nt	nt	nt	2.0%
CN(C)c1ccc(N2C(=O)CC(Nc3ccc(N4CCOCC4)cc3)C2=O)cc1 (stereo not drawn)	-12.7%	?	1.9%	0.0%	5.8%	1.2%
COc1ccc(-c2nc(CS(=O)CC(=O)NCc3ccc(Cl)cc3)c(C)o2)cc1OC (stereo not drawn)	-5.0%	44.7µM*	7.7%	-22.1%	-7.1%	5.1%
CCOc1cc(C(Nc2cc(C)ccn2)c2ccc3cccnc3c2O)ccc1OC (stereo not drawn)	53.6%	0.282µM*	nt	nt	nt	nt
CCc1ccc(-c2nc(CS(=O)CC(=O)NCCc3ccccc3)c(C)o2)cc1 (stereo not drawn)	0.0%	10µM*	9.3%	2.6%	-1.6%	nt
COc1ccc(CNC(=O)COC(=O)c2cc(C)nc3ccccc23)cc1	-4.8%	nt	nt	-6.7%	nt	nt
O=C(CSc1nnc(-c2ccncc2)n1Cc1ccco1)Nc1ccccc1F	-0.1%	50.1µM*	-1.7%	-9.3%	0.7%	8.7%
O=C(c1ccco1)N1CCN(C(=O)c2cc(-c3ccccn3)nc3ccccc23)CC1	-7.0%	35.5µM*	0.2%	-15.6%	-11.2%	1.8%
CSc1ncc(C(=O)Nc2ccccc2C(=O)c2ccccc2)c(C)n1	-3.5%	-10.6%	nt	nt	nt	nt
CCOC(=O)C1CCCN(S(=O)(=O)c2cnc(Cl)c(Br)c2)C1 (stereo not drawn)	0.0%	31.6µM*	-0.6%	3.5%	9.5%	4.1%
C=CCOc1cccc(/C=C2\C(=O)N(Cc3ccc(C)cc3)C(C)=C2C(=O)OC)c1	0.2%	-32.5%	6.2%	4.9%	10.7%	-7.9%
